According to PubChem BioAssay:
Active and inactive are the calls of the source.

Key:
[1] = optical density shifts of acrAB sulA E. coli – strain DRC41, OD650, 48 h, E. coli filamentation inducer project, primary screen (AID 1152); conditions: higher = more signal, called active from +8 up or from −8 down;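 note: E. coli MC1000 strain DRC41 lacking acrAB efflux pump and sulA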
[2] = probe aLefty1 binding on compound microarray – biochemical, small-molecule microarray, 635/667 nm fluorescence, primary screen (AID 1153); conditions: higher = more signal;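 note: score merges spot fluorescence with signal-to-noise ratio from the scanned slide images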
[3] = plasmodial surface anion channel blockers, osmotic lysis – cell-based, P. falciparum Indochina, OD700, 1 h, primary screen (AID 1154); conditions: P. falciparum Indochina infected RBC osmotic lysis, higher = more signal, called active from +8 up or from −8 down
[4] = plasmodial surface anion channel blockers, osmotic lysis – cell-based, P. falciparum Indochina, OD700, 2 h, primary screen (AID 1155);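 note: lysis reports solute entry through the parasite surface anion channel PSAC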; conditions: P. falciparum Indochina infected erythrocytes, higher = more signal, called active from +8 up or from −8 down
[5] = changes in parasitized red cell lysis, either direction – P. falciparum Indochina, OD700, 3 h, PSAC antagonist project, primary screen (AID 1156); conditions: P. falciparum-infected erythrocytes, osmotic lysis, higher = more signal, called active from +8 up or from −8 down
[6] = plasmodial surface anion channel blockers, osmotic lysis – cell-based, P. falciparum Indochina, OD700, 18 h, primary screen (AID 1157); conditions: P. falciparum Indochina infected erythrocytes, osmotic lysis OD700, 18 h; higher = more signal, called active from +8 up or from −8 down
[7] = S6 kinase pathway phospho-S6 level changes – cell-based, A549, cytoblot, luminescence, serum-stimulated, primary screen (AID 1158); conditions: 5 h, higher = more signal;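 note: serum-stimulated A549 lung adenocarcinoma cells; signal is phosphorylated S6 detected by cytoblot immunostaining with HRP secondary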
[8] = molecular target: NADPH oxidase 2 (Homo sapiens) (UniProt P04839); assay: compounds shifting NOX2 Amplex Red fluorescence – cell-based, HEK293-NOX2, PMA-stimulated, NOX inhibitor project, primary screen (AID 1159); conditions: 45 min, higher = more signal, called active from +8 up or from −8 down; note: test concentration not given here
Sequence of NADPH oxidase 2 (Homo sapiens) (P04839 whole entry, looked up): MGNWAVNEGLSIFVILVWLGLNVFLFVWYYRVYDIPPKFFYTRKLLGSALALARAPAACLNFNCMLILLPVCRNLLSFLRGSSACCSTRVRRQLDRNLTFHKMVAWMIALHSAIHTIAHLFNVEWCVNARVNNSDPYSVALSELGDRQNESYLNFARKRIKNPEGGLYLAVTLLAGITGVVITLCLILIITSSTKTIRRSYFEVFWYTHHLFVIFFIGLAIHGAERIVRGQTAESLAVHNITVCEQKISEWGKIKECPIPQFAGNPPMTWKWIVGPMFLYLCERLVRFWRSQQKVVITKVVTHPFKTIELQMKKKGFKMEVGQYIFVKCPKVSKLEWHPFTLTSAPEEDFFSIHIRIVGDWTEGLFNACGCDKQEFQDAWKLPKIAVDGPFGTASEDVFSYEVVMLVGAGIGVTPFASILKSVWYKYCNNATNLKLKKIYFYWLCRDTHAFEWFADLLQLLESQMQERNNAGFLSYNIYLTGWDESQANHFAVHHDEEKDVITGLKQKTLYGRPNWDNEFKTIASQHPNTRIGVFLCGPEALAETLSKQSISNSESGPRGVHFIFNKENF

[9] = molecular target: NADPH oxidase 4 (Homo sapiens) (UniProt Q9NPH5); assay: compounds shifting NOX4 Amplex Red fluorescence – cell-based, HEK293-NOX4, tetracycline-induced, NOX inhibitor project, primary screen (AID 1160); conditions: HEK293-NOX4, Amplex Red H2O2 fluorescence, 45 min; higher = more signal, called active from +8 up or from −8 down
Sequence of NADPH oxidase 4 (Homo sapiens) (Q9NPH5 whole entry, looked up): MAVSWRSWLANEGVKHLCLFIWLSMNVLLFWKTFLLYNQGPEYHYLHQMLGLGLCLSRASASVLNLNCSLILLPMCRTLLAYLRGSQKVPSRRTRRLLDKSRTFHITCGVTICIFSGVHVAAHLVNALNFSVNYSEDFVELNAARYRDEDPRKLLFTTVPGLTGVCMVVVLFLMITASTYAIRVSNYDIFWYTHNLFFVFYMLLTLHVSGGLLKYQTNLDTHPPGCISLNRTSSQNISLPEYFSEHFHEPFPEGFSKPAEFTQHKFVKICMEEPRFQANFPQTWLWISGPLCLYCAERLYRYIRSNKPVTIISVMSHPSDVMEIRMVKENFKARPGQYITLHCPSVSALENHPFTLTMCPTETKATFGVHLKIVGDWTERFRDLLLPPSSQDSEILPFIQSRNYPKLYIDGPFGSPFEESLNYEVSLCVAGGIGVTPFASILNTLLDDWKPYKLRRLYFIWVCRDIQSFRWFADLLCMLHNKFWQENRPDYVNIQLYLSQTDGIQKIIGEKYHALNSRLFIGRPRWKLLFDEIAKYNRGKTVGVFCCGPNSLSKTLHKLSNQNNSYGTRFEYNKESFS

[10] = molecular target: NADPH oxidase 5 (Homo sapiens) (UniProt Q96PH1); assay: compounds shifting NOX5 Amplex Red fluorescence – cell-based, HEK293-NOX5, NOX inhibitor project, primary screen (AID 1161); conditions: HEK293-NOX5, ionomycin, 45 min, higher = more signal
Sequence of NADPH oxidase 5 (Homo sapiens) (Q96PH1 whole entry, looked up): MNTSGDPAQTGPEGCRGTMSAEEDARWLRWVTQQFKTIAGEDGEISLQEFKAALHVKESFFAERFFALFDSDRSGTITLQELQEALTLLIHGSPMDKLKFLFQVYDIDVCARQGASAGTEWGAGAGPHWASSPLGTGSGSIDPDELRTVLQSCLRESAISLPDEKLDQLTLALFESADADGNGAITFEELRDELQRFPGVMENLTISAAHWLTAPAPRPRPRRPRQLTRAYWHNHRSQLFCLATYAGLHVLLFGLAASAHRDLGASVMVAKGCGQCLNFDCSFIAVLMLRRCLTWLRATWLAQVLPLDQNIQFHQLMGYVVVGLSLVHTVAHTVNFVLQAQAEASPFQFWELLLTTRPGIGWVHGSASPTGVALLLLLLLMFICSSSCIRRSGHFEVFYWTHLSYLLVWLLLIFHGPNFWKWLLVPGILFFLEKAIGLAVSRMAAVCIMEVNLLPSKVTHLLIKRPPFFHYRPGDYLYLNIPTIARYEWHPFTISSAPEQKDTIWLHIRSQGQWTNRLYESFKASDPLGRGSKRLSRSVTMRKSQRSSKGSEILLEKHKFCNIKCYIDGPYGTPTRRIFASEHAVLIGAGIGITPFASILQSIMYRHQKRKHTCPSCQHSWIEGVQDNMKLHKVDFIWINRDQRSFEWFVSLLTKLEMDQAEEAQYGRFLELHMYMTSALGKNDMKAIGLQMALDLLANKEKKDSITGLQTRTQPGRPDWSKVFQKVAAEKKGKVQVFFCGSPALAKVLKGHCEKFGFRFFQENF

[11] = compound effects on lung adenocarcinoma cell viability – A549, calcein-AM fluorescence, 48 h, basal, profiling panel (AID 1162); conditions: higher = more signal; note: test concentration not given here
[12] = compound effects on differentiated 3T3-L1 adipocyte viability – cell-based, 3T3-L1 adipocytes, calcein-AM fluorescence, 48 h, basal, profiling panel (AID 1163); conditions: 3T3-L1 adipocytes viability, higher = more signal; note: test concentration not given here
[13] = compound effects on hepatocellular carcinoma cell viability – HepG2, calcein-AM fluorescence, 48 h, basal, profiling panel (AID 1164); conditions: higher = more signal; note: test concentration not given here
[14] = compound effects on multiple myeloma cell viability – MM1S, calcein-AM fluorescence, 48 h, basal, profiling panel (AID 1165); conditions: higher = more signal; note: test concentration not given here
[15] = calcein-AM signal in unstimulated myeloma cells – cell-based, calcein-AM fluorescence, 48 h, PK04 Diversity Set, profiling panel (AID 1166); conditions: RPMI8226 myeloma viability, higher = more signal;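 note: cells grown under basal conditions without added stimulus; test concentration not given here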
[16] = JC-1 mitochondrial signal, unstimulated HepG2 cells – cell-based, JC-1 fluorescence, 24 h, 100 nL compound, profiling panel (AID 1167); conditions: HepG2 mitochondrial potential, higher = more signal; note: test concentration not given here
[17] = JC-1 mitochondrial signal, unstimulated adipocytes – cell-based, JC-1 fluorescence, 3T3-L1 adipocytes, 24 h, 100 nL compound, profiling panel (AID 1168); conditions: JC-1 mitochondrial fluorescence, higher = more signal, called active from +8 up or from −8 down; note: test concentration not given here
[18] = JC-1 mitochondrial signal, unstimulated myeloma cells – cell-based, JC-1 fluorescence, RPMI8226, 24 h, 100 nL compound, profiling panel (AID 1169); conditions: JC-1 mitochondrial potential fluorescence, higher = more signal; note: test concentration not given here
[19] = JC-1 mitochondrial signal, unstimulated MM1S myeloma – cell-based, JC-1 fluorescence, 24 h, 100 nL compound, profiling panel (AID 1170); conditions: MM1S mitochondrial potential, higher = more signal; note: test concentration not given here
[20] = resazurin metabolic signal in A549 cells – cell-based, resazurin fluorescence, 24 h, PK04 Diversity Set, profiling panel (AID 1171); conditions: A549 viability, higher = more signal, called active from +8 up or from −8 down; note: test concentration not given here

| SMILES | z-score [1] | composite z-score [2] | z-score [3] | z-score [4] | z-score [5] | z-score [6] | z-score [7] | z-score [8] | z-score [9] | z-score [10] | z-score [11] | z-score [12] | z-score [13] | z-score [14] | z-score [15] | z-score [16] | z-score [17] | z-score [18] | z-score [19] | z-score [20] |
| --- | --- | --- | --- | --- | --- | --- | --- | --- | --- | --- | --- | --- | --- | --- | --- | --- | --- | --- | --- | --- |
| O=C1O[C@@H](c2ccccc2)[C@@H](c2ccccc2)N2[C@@H](c3ccccc3OCCO)[C@]3(C(=O)Nc4ccccc43)[C@@H](C(=O)Nc3nc4ccccc4s3)[C@H]12 | 0.533 (inactive) | 1.14 | 2.02 (inactive) | 1.59 (inactive) | 0.0197 (inactive) | -1.52 (inactive) | 1.53 | 0.188 (inactive) | -0.547 (inactive) | -1.6 | -2.12 | 1.18 | -1.98 | -3.17 | -4.44 | -2.85 | 3.87 (inactive) | -1.3 | -1.54 | -1.52 (inactive) |
| COc1ccc(CCNC(=O)[C@@]2(C)c3ccccc3C(=O)N(C(C)C)[C@H]2c2ccc(CO)cc2)cc1 | 0.312 (inactive) | -0.28 | 1.66 (inactive) | 0.133 (inactive) | 0.386 (inactive) | -0.0145 (inactive) | -0.441 | -1.12 (inactive) | -0.479 (inactive) | -0.224 | 0.133 | -0.103 | 0.779 | -1.35 | -0.974 | 2.6 | 0.169 (inactive) | -0.0396 | -0.03 | -0.0933 (inactive) |
| O=C1NC(=O)C2C1C=CC(C(O)c1cc(C(F)(F)F)cc(C(F)(F)F)c1)N2Nc1ccccn1 (stereo not given) | -1.87 (inactive) | 0.127 | 0.499 (inactive) | 0.701 (inactive) | -0.0477 (inactive) | 0.827 (inactive) | -0.822 | -1.17 (inactive) | -1.72 (inactive) | -2.4 | -1.02 | -0.485 | -0.165 | 0.34 | -0.559 | -0.326 | -0.169 (inactive) | 0.372 | -0.204 | -0.568 (inactive) |
| CC(C)C(=C=CC[C@H](O)c1ccc(OCCO)cc1)CCO | -0.595 (inactive) | 0.0945 | 9.47 (active) | 1.99 (inactive) | 1.11 (inactive) | 0.553 (inactive) | -0.365 | -1.06 (inactive) | -0.581 (inactive) | -1.96 | 0.421 | 0.799 | 0.101 | -3.35 | -2.14 | -1.55 | -0.722 (inactive) | -0.881 | -0.0147 | 1.05 (inactive) |
| C#C[C@H](O[Si](C#Cc1ccc(Oc2ccccc2)cc1)(C(C)C)C(C)C)c1ccccc1 | -0.425 (inactive) | -0.104 | 0.353 (inactive) | 0.787 (inactive) | -2.03 (inactive) | -0.206 (inactive) | -0.305 | -1.03 (inactive) | -2.59 (inactive) | -3.04 | -2.21 | -1.19 | -1.48 | -3.02 | -4.16 | -3.3 | -0.805 (inactive) | -0.836 | -1.34 | -1.3 (inactive) |
| Cc1ccccc1C(O)C1C=CC2C(=O)N(c3ccccc3)C(=O)C2N1Nc1ccc(C(C)C)cc1 (stereo not given) | -1.6 (inactive) | 0.317 | 1.85 (inactive) | 1.05 (inactive) | 0.918 (inactive) | 0.974 (inactive) | -0.405 | -1.22 (inactive) | -4.14 (inactive) | -4.42 | -0.0475 | -0.127 | -0.169 | -0.136 | -0.727 | -2.15 | -1.8 (inactive) | -0.754 | -0.0109 | -1.41 (inactive) |
| O=C(NCCN1CCOCC1)[C@@H]1c2ccccc2C(=O)N(C2CCCCC2)[C@H]1c1ccc(CO)cc1 | -0.306 (inactive) | -0.007 | 3.9 (inactive) | 1.22 (inactive) | 1 (inactive) | 0.403 (inactive) | 0.227 | 0.822 (inactive) | 1.3 (inactive) | 0.579 | 1.37 | 1.19 | 2.16 | -0.165 | -1.03 | 3.08 | -0.0789 (inactive) | 0.0842 | 0.146 | 1.17 (inactive) |
| C=CCOC(=O)[C@H]1[C@@H]2C(=O)O[C@@H](c3ccccc3)[C@@H](c3ccccc3)N2[C@@H](c2ccc(OCCOC(=O)[C@H]3C[C@H]4C(=O)N[C@@H](CCCCN(C)C)C(=O)N4[C@H]3c3ccc(O)cc3)cc2)[C@]12C(=O)Nc1ccc(I)cc12 | -0.635 (inactive) | 0.461 | 5.21 (inactive) | 1.13 (inactive) | -0.286 (inactive) | 0.522 (inactive) | -0.236 | 2.18 (inactive) | 1.06 (inactive) | 1.72 | -0.041 | -0.032 | -0.959 | -0.203 | 0.427 | 0.75 | -0.623 (inactive) | 0.742 | 0.192 | -0.708 (inactive) |
